Measurements published in PubChem BioAssay (NCI).
Compounds without any hit were thinned out: in the full panel of roughly 83,000, 20% have a hit.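 For each line, cells grew in 96-well plates with the test compound present at a single concentration for 48 hours.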 A number with no mark means an inactive call. Activity calls are given as the source filed them. Rule for the calls: active = growth percent below 10; inactive = the rest.

Legend:
Assay in all cases: NCI-60 one-dose screen, 48 h (100 = growth as untreated, 0 = no growth, -100 = all killed)
Settings in all cases: 10 µM unless noted
[1] = test system: NCI-H23 lung
[2] = test system: NCI-H226 lung
[3] = test system: NCI-H322M lung
[4] = test system: HOP-62 NSCLC
[5] = test system: NCI-H460 lung
[6] = test system: HOP-92 NSCLC
[7] = test system: NCI-H522 lung
[8] = test system: A549/ATCC NSCLC
[9] = test system: 786-0 renal
[10] = test system: COLO 205 colon
[11] = test system: DU-145 prostate
[12] = test system: K-562 leukemia
[13] = test system: MALME-3M melanoma
[14] = test system: MDA-MB-231 breast
[15] = test system: RXF 393 renal
[16] = test system: SF-268 CNS
[17] = test system: SF-295 CNS
[18] = test system: SF-539 CNS
[19] = test system: UACC-257 melanoma
[20] = test system: M14 melanoma

| Structure (SMILES) | growth [1] | growth [2] | growth [3] | growth [4] | growth [5] | growth [6] | growth [7] | growth [8] | growth [9] | growth [10] | growth [11] | growth [12] | growth [13] | growth [14] | growth [15] | growth [16] | growth [17] | growth [18] | growth [19] | growth [20] |
| --- | --- | --- | --- | --- | --- | --- | --- | --- | --- | --- | --- | --- | --- | --- | --- | --- | --- | --- | --- | --- |
| COC(=O)Nc1nc2ccc(Sc3ccccc3)cc2[nH]1 | 32.7% | 19.9% | 55.4% | 29.4% | 6.37% (active) | 54.2% | 13.4% | 13.4% | 33.7% | -14.7% (active) | 17.5% | 5.33% (active) | 41.9% | 45.6% | 15% | 37.8% | -16.1% (active) | 0.846% (active) | 52.1% | 8.93% (active) |
| COc1ccc(C2=NN(C(=O)COc3ccc(Cl)cc3)C(O)(c3cc(F)c(Cl)cc3Cl)C2)cc1 (stereo not given) | 96.3% | 109% | 83.4% | 61.8% | 109% | 39.4% | 79.5% | 96.4% | 82% | 101% | 105% | 82.4% | 85.8% | 105% | 94.1% | 102% | 80.6% | 89.3% | 98.6% | 85.2% |
| COc1ccc(-c2nnc(SCC(=O)Nc3ccc(C(=O)/C=C/c4ccccc4)cc3)o2)cc1OC | 88% | 89% | 90.8% | 119% | 103% | 105% | 91.4% | 97.7% | 101% | 113% | 96.7% | 95.4% | 104% | 106% | 99.8% | 97.6% | 104% | 95.7% | 105% | 105% |
| Cc1cc2nc(-c3c(N)ncc(C#N)c3-c3ccc(Cl)cc3)[nH]c2cc1C | 50% | 91.7% | 81.1% | 83.5% | 43.2% | 10.6% | 41.2% | 36.4% | 75.1% | 67.4% | 31.9% | 62.9% | 63% | 66.4% | 70.9% | 73.4% | 58.3% | -9.94% (active) | 51.9% | 53.7% |
| Nc1ncnc2c1c(-c1ccc(Oc3ccccc3)cc1)nn2C[C@H]1SSC[C@@H]1O | 53.2% | 22.9% | 46.9% | 49.7% | 22% | -2.99% (active) | -3.56% (active) | 31% | 66.2% | 6.71% (active) | 48% | 5.41% (active) | -48.4% (active) | 61.4% | 28.7% | 43.4% | 48.4% | 38% | 9.88% (active) | -90% (active) |
| COc1ccc(-c2nnc(SCC(=O)Nc3ccc(C(=O)/C=C/c4ccc(Cl)cc4)cc3)o2)cc1OC | 79% | 85.7% | 87.4% | 71.8% | 70% | 29.7% | 16.7% | 90.7% | 70.8% | 116% | 78.9% | 52% | 5.79% (active) | 76.3% | 95.9% | 82.2% | 80.4% | 54.5% | 91.4% | 81.7% |
| COc1cc(C(=O)N2CCN(C(=O)c3cc(OC)c(OCc4ccccc4)cc3N)CC2)c(N)cc1OCc1ccccc1 | 86.8% | 122% | 99.3% | 108% | 115% | 86.1% | 103% | 107% | 104% | 115% | 111% | 7.24% (active) | 91.1% | 94.7% | 98.6% | 108% | 102% | 104% | 98.5% | 111% |
| CS(=O)(=O)OCC(COS(C)(=O)=O)C(c1ccccc1)c1ccccc1 | 96.9% | 103% | 97.9% | 91.2% | 110% | 85.2% | 95.4% | 92.3% | 99.4% | 124% | 129% | 101% | 99.7% | 96.5% | 97.4% | 109% | 97.2% | 118% | 111% | 106% |
| CCN(CC)CCNc1ccc([N+](=O)[O-])c2sc3cc(Cl)ccc3c(=O)c12 | 63.5% | 84.9% | 53.9% | 57.7% | -17.8% (active) | 47.5% | 49.4% | 52.9% | -80.3% (active) | 60.1% | 50.2% | 1.93% (active) | -9.6% (active) | 22.6% | -39.3% (active) | 52.4% | 43.9% | 34.5% | 71.5% | 79.4% |
| COc1cc(NS(=O)(=O)c2ccc(N)cc2)ncn1 | 101% | 112% | 104% | 108% | 110% | 105% | 114% | 102% | 99.1% | 113% | 118% | 92.9% | 97.4% | 94.7% | 112% | 109% | 102% | 112% | 106% | 107% |
| COc1cc(-c2nc3sc(C)cn3c2/C=C2\C(=O)Nc3ccccc32)c(Br)c(OC)c1OC | 74.4% | 80.1% | 55.8% | 26% | 8.76% (active) | 44.2% | -10.6% (active) | 50.3% | 22.9% | 52.7% | 46.9% | 9.97% (active) | 26.3% | 79.4% | 13.4% | 54.1% | 21.8% | 11.8% | 79.4% | 22.2% |
| CCc1cccc(C)c1NC(=O)c1sc2nc3c(cc2c1N)CCCCC3 | 45.3% | 50.7% | 41.4% | 36.9% | 13.3% | 72.2% | -9.98% (active) | 32.9% | 44.8% | 7.73% (active) | 13.2% | 9.14% (active) | 47% | 35.6% | 11.6% | 56.5% | 27% | 11.1% | 71.7% | 3.86% (active) |
| Cc1cc(C)c(O)c(C(=O)CC(Br)C(=O)O)c1 (stereo not given) | 96.4% | 106% | 101% | 106% | 108% | 88.1% | 81.7% | 99.3% | 86.2% | 116% | 95.3% | 84.5% | 111% | 121% | 119% | 95.9% | 101% | 91.2% | 96.2% | 95.1% |
| Cc1cc(Nc2ccc(Cl)c(Cl)c2)nc(N)n1 | 89.5% | 92% | 110% | 98.3% | 94.3% | 97.7% | 78.3% | 71.8% | 78.9% | 107% | 94.3% | 87.4% | 121% | 101% | 72.9% | 95.2% | 96.8% | 99.9% | 77.1% | 91.6% |
